Bioassay records: PubChem, National Center for Advancing Translational Sciences (NCATS)
HP1b binding inh: HP1-beta chromodomain-methylated histone interaction inhibition | P83916 | AlphaScreen HP1-beta / biotin-H3K9me3 peptide binding | Potency, µM (titrated, usually from 114 µM), most hits filed as inhibitors | actives 0.56% (n = 390,000); note: nearly all actives have a fitted effect of over 70% in size
Target sequence (P83916 whole entry, looked up): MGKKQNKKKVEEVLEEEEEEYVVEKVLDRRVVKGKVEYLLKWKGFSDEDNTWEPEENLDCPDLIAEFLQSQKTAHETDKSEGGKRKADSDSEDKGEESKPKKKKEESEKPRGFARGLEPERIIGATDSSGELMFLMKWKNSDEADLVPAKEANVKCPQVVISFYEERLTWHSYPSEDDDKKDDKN
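Compound inhibition of the preformed complex between 50 nM HP1-beta and 50 nM biotinylated H3K9me3 peptide was read by AlphaScreen. Buffer was PBS pH 7.4 with 0.01% Tween-20. Incubations ran 30 min at room temperature, with 10 ug/mL donor/acceptor beads.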
PLK1 PBD inh: inhibitors of human PLK1 polo-box domain binding | P53350 | Plk1 PBD binding of FITC phosphopeptide, fluorescence polarization | Potency, µM, actives largely listed as inhibitors | actives 2.8% (n = 360,000); note: series mostly up to about 57 µM; nearly all actives have a fitted effect of over 65% in size
Sfp PPTase inh: Sfp phosphopantetheinyl transferase inhibition; Biochemical Sfp PPTase activity, qHTS; Potency, µM, usual class: inhibitors; actives 3.5% (n = 310,000);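 note: the enzyme is Sfp with the accession as filed and its product quenches rhodamine fluorescence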
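Fluorescence-quenching assay: 15 nM Sfp-PPTase preincubated 15 min at room temperature with compound, then 5 uM rhodamine-CoA and 12.5 uM BHQ-2-labelled YbbR peptide added. Fluorescence (ex 525/em 598 nm) read at start and after 30 min; difference gives rate.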
BAZ2B inh: inhibitors of human BAZ2B bromodomain. Q9UIF8. AlphaScreen BAZ2B-H3K14Ac peptide displacement. Potency, µM (titrated, usually from 114 µM), most hits filed as inhibitors. actives 4.4% (n = 360,000). AID 504333; note: nearly all actives have a fitted effect of over 60% in size
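AlphaScreen displacement: compounds (up to 110uM) incubated 30 min at room temperature with a preformed 50 nM BAZ2B/50 nM biotinylated H3K14Ac peptide complex in PBS pH 7.4 with Tween-20. Donor and acceptor beads at 10 ug/mL final added, 20 min light-protected before reading.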
G9a inh: blocks human histone lysine methyltransferase G9a. G9a H3K9 monomethylation, AlphaScreen, 2 h. Potency, µM (doses to about 102 µM), actives largely listed as inhibitors. actives 8.8% (n = 350,000). AID 504332; note: nearly all actives have a fitted effect of over 75% in size
Target sequence (Q96KQ7 913-1193 limits assumed): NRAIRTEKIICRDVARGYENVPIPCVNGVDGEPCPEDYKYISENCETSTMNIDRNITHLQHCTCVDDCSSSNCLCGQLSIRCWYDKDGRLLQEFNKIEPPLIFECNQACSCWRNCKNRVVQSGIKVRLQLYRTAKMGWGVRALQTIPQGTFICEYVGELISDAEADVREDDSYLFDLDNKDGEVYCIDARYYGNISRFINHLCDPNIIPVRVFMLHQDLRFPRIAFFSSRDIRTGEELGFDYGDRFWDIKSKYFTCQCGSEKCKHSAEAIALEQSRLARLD
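Readings reflect AlphaScreen signal from monomethyl-H3K9 antibody detection. HMT at 20 nM; substrate b-H3K9 500 nM; cofactor SAM 20 uM; 2 h RT reaction; compounds tested as titrations in qHTS with 15 min preincubation.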
JMJD2A Tudor inh: blocks the human JMJD2A Tudor domain | O75164 | AlphaScreen JMJD2A-Tudor / H3K4me3 peptide binding | Potency, µM (titrated, usually from 114 µM), most hits filed as inhibitors | actives 4.4% (n = 390,000) | AID 504339; note: nearly all actives have a fitted effect of over 50% in size
Numbers stand for hits; . = inactive; ? = inconclusive; / = no result shown; ! = repeats disagree; [ ] = dose if it differs, or a comment. Rows were chosen to be rich in hits. Some 12% of all compounds tested hit in one or more screens of this group. Calls come from the whole dose curve; as a rule, active = well fitted curve in the direction sought with a large enough effect; inconclusive = small, poorly fitted or top-dose-only effect, or another doubt; inactive = no such curve, though single readings can be large; an effect the other way counts as inactive or inconclusive.

SMILES	HP1b binding inh	PLK1 PBD inh	Sfp PPTase inh	BAZ2B inh	G9a inh	JMJD2A Tudor inh
CCN(CC)c1ccc(/C=N/N2CCN(Cc3ccc(C)cc3C)CC2)c(O)c1	20µM	.	.	10µM	?	22µM
Cc1cccn2c(=O)c3cc(S(=O)(=O)c4ccc(F)cc4)c(=N)n(Cc4ccco4)c3nc12	.	.	.	.	.	.
COc1ccc(NC(=O)CCCN2C(=O)C(c3ccccc3)Oc3cccnc32)cc1OC (centres undefined)	.	.	.	?	.	.
CCOC(=O)Cn1c(=O)oc2cc(S(=O)(=O)N3CCN(c4cccc(C)c4C)CC3)ccc21	.	/	/	.	.	.
CNC(=S)N(CCc1c(C)[nH]c2ccc(C)cc12)Cc1cc(OC)c(OC)c(OC)c1	.	.	.	39.8µM	50.1µM	?
CCOC(=O)c1c(NC(=O)C(Sc2ccccc2)c2ccccc2)sc(C(N)=O)c1C (centres undefined)	.	?	.	.	7.9µM	.
O=c1cnnc(N/N=C/C2CC=CCC2)[nH]1 (centres undefined)	.	.	45µM	8.9µM	.	32µM
O=C(O)COc1cccc2c1CCC=C2CCO/N=C(\c1ccccc1)c1cccnc1	/	/	.	/	/	/
Cc1ccc(-n2ncc(C(=O)Nc3ccc4c(c3)OCO4)c2C2CCN(C(=O)OC(C)(C)C)CC2)c(C)c1	.	/	/	?	?	31.6µM
Cc1cc(Nc2ccccc2)c2c([N+](=O)[O-])c(C)cc(C)c2n1	40µM	.	.	32µM	22µM	25µM
C/C(=N\Nc1ccc(C)c(Cl)c1)c1cccnc1	.	.	.	.	11µM	.
CCCCc1n[nH]c(=S)n1Cc1ccc(Cl)cc1	.	.	.	.	3.55µM	?
Cc1cccc(-c2nn(-c3ccccc3)cc2CNCCO)c1	?	/	/	/	/	10µM
CCCc1nc(SCC(=O)Nc2nnc(CC)s2)c2c(=O)n(C)c(=O)n(C)c2n1	.	.	.	.	/	.
CNC(=O)C1CCC(Cn2c(=O)c3sccc3n(CC(=O)NCc3ccc(C)cc3)c2=O)CC1 (centres undefined)	.	/	/	.	.	.
CC(C)(C)C(=O)c1c(N)[nH]c(C(=O)c2ccccc2)c1-c1ccc(C(F)(F)F)cc1	/	.	/	/	/	/
CCCN(CC(=O)Nc1ccccc1C)C(=O)C1CC(=O)N(c2cccc(C)c2C)C1 (centres undefined)	.	.	/	.	.	.
CCn1c(N)c(C(=O)NCC2CCCO2)sc1=S (centres undefined)	11.2µM	4.74µM	17.8µM	79.4µM	.[12.7 µM]	?
Cc1ccc(-n2c(=S)[nH]c3c(oc4ccccc43)c2=O)cc1C	.	.	.	.	79µM	.
C[C@]12c3[nH]c4ccccc4c3CCN1C(=O)C(CC(=O)NCCN1CCOCC1)C[C@@H]2C(=O)N1CCOCC1 (some centres undefined)	.	.	/	/	/	.
CC1(C)N=C(N)N=C(N)N1CCCCc1ccccc1	.	.	/	/	/	.
CCNC(=O)N1c2ccc(OC)cc2C(C)=CC1(C)C	.	.	.	?	50.1µM	.
O=C(/C=C/c1ccccc1)NNc1ccc(Cl)cc1	.	.	.	?	8.9µM	.
CC1(C)Cc2ccccc2C(NNC(=O)c2ccccn2)=N1	.	.	.	32µM	.	45µM
Cc1nn(-c2ccccc2)c(Cl)c1/C=N/N1CCN(c2ccccn2)CC1	.	.	.	.	.[0.0925 µM]	.
SMILES	HP1b binding inh	PLK1 PBD inh	Sfp PPTase inh	BAZ2B inh	G9a inh	JMJD2A Tudor inh
CC1=C(C(=O)Nc2ccccc2)C(C(C)C)n2nc(SCc3ccccc3C)nc2N1 (centres undefined)	.	/	/	.	.	.
O=C(NC1CCCCCC1)c1ccc(CS(=O)c2cccc(Cl)c2)o1 (centres undefined)	.	/	/	?	.	.
CCCC1Cc2c(sc3ncnc(N)c23)CO1 (centres undefined)	.	.	.	.	45µM	.
OCC1O[C@H]([S-])[C@H](O)[C@@H](O)[C@@H]1O.[Au+] (some centres undefined)	/	/	/	/	0.212µM	/
C#CCOCCOCCOCCNc1nc(N2CCN(C(=O)[C@H](CCCCN)n3cc([C@@H](N)CO)nn3)CC2)nc(N2CCN(C(=O)[C@H](Cc3cc4ccccc4[nH]3)n3cc([C@@H](N)CO)nn3)CC2)n1	/	/	.	22.4µM	?	/
Clc1ccc(SCCCCn2ccnc2)cc1	?	.	.	50.1µM	?	7.94µM
CN1/C(=C/C=C(/C#N)C(N)=O)C(C)(C)c2ccccc21	.	.	.	.	?	.
O=C(O)c1c[nH]ccc1=O	.	.	.	?	?	7.1µM
CC(=O)OC[C@@H]1CN(Cc2ccccc2)C[C@H](n2cnc3c(N(C)C(C)C)ncnc32)O1	/	.	/	/	/	/
COc1cccc(NC(=O)NCCCN2CCN(c3ccc(F)cc3)CC2)c1	.	.	.	.	.	.
Cc1ccc(CNC(=O)C2CCCN2S(=O)(=O)c2ccc(Cl)cc2)cc1 (centres undefined)	.	.	.	.	?	.
Cc1c(NC(=O)CSc2nc(N)cc(N)n2)c(=O)n(-c2ccccc2)n1C	.	.	/	.	.[2.33 µM]	.
CCCn1c(=O)c2[nH]c(-c3ccc(OCC(=O)Nc4ccc(C(C)=O)cc4)cc3)nc2n(CCC)c1=O	/	/	.	/	/	/
NS(=O)(=O)c1ccc(CNC(=O)c2ccc3c(c2)OCO3)cc1	.	.	/	/	/	.
CCNc1nc(NCC)nc(N/N=C/c2cc(OC)c(OC)c(OC)c2)n1	.	.	.	.	.	.
Cn1c(=O)c2cc(NCc3ccccc3)nnc2n(C)c1=O	.	.	?	.	14µM	.
O=S(=O)(Nc1ccc(S(=O)(=O)N2CCOCC2)cc1)c1ccc(Br)cc1	.	.	.	.	.	.
O=C(CCS(=O)(=O)c1ccc(Br)cc1)Nc1ccc(Cl)c(C(F)(F)F)c1	.	/	/	.	.	.
Cc1cc2nnc(SC(C)C#N)n2c2ccccc12 (centres undefined)	.	21.2µM	.	.	3.16µM	10µM
CC/C(=N\Nc1ccc([N+](=O)[O-])cc1[N+](=O)[O-])c1ccc(O)cc1	.	.	.	11µM	.[12.7 µM]	.
CC(=O)N1CCCc2cc(S(=O)(=O)CCC(=O)N3CCN(c4cccc(C)c4)C(C)C3)ccc21 (centres undefined)	.	.	.	50µM	50µM	56µM
COc1cc2[nH]c(=S)nc(NCc3ccccn3)c2cc1OC	.	.	.	.	50.1µM	.
O=C(Cn1c(=O)oc2cc(S(=O)(=O)NCc3ccccc3)ccc21)NCc1ccc(F)cc1	.	/	/	.	.	.
Cc1cnc(C(=O)NC2CCSc3ccccc32)cn1 (centres undefined)	.	.	.	.	45µM	.
Nc1nc(SCC(=O)c2c(N)n(C3CC3)c(=O)[nH]c2=O)n[nH]1	.	.	/	.	11.2µM	.
Cc1ccc(S(=O)(=O)c2c(Nc3ccccc3)sc(C(=O)c3ccc4c(c3)OCO4)c2N)cc1	.	/	/	.	.	.
S=C(NCCCn1ccnc1)Nc1cccc(Cl)c1	.	.	.	45µM	79µM	.
CC1CCCN(CCCOc2ccc([N+](=O)[O-])cc2)C1 (centres undefined)	.	.	.	?	8.91µM	22.4µM
O=C(c1cc(C(F)(F)F)cc(C(F)(F)F)c1)N1CCC2(CCN(Cc3ccncc3)CC2)CC1	/	/	.	/	.[12.7 µM]	/
